Bioassay records (PubChem)
Rows were chosen to be rich in hits. Some 2.5% of all compounds tested hit in one or more screens of this group.
AI-2 QS modul = modulators of Vibrio harveyi AI-2 quorum sensing system; Vibrio harveyi JMH597 AI-2 luminescence/OD600 ratio, 9 h; hits give low values; strain lacks LuxN and CqsS sensors; 0 = neutral-control median; activity change, % at 7.5 µM; 300,000 compounds, 0.4% hits; in the data active = activity change below about -75%, passing the limit was not always enough; inconclusive = no clear call, values can overlap the other calls;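 note: luminescence divided by OD600 gain over 9 h not by final OD600 alone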
Efflux pump mplx = inhibitors of Candida antifungal efflux pumps expressed in yeast; 330,000 compounds, 0.44% hits; AID 485275; inhibition, % at 10 µM; S. cerevisiae Candida pump triplex, Nile Red efflux;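 active = plate passing quality check with inhibition over a set limit, or well fluorescence over plate mean plus 4 SD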;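 note: Nile Red retained in pooled yeast measured as flow cytometry median fluorescence; 0% = buffer negative control and 100% = Enniatin B positive control; higher means more Nile Red kept so more efflux inhibition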
SUMO Mot1 rescue = SUMOylation pathway inhibition by Mot1-301 growth rescue. growth rescue, % at 18.8 µM. 320,000 compounds, 1% hits. S. cerevisiae Mot1-301 growth rescue, ATP luminescence, 38.5C; percent above DMSO median, 100 means doubled;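 active = every valid replicate shows activation above 250% relative to neutral control wells; inactive = the rest, any valid replicate at or below 250%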;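 note: OY570 slx delta 5 strain wells were the positive control but not used for scaling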
ATG4B inhibitor = ATG4B (human) cysteine protease inhibition. 340,000 compounds, 0.51% hits. ATG4B cleavage of LC3-PLA2, NBD-HPC fluorescence, 1 h. inhibition, % at 8.33 µM. AID 504462. Q9Y4P1; in the data active = inhibition above about 40%
Target sequence (Q9Y4P1 whole entry, looked up): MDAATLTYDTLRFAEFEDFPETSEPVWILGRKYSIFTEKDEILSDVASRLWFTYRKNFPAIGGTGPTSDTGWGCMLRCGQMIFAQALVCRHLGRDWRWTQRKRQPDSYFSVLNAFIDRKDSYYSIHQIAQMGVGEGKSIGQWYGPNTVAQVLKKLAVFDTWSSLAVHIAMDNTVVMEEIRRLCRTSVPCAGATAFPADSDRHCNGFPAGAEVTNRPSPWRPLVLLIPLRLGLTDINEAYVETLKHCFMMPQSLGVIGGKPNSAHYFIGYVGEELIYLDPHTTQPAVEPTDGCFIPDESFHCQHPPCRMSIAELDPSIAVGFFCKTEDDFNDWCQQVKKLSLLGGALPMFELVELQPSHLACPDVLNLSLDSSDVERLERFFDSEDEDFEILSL
V-ATPase pHluor = yeast V-ATPase proton transport regulation by pHLuorin; S. cerevisiae, pHLuorin cytosolic pH fluorescence; response, % at 10 µM; 350,000 compounds, 0.37% hits; in the data active = response mostly above about 7.3%, no sharp cut-off; inactive = mostly below about 5.4%; note: actives read high
JMH597 growth rt = retest Vibrio harveyi JMH597 growth inhibition; growth inhibition, % at 7.5 µM; shares compounds with AI-2 QS modul; 750 compounds, 1% hits; OD600 absorbance, 9 h; lacks LuxN and CqsS sensors; AID 2726;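 active = every replicate shows growth inhibition above 50%; inconclusive = at least half, but not all, replicates pass that cutoff; inactive = fewer than half of replicates pass it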
BB721 const-QS lum = retest counter-screen: lowers luminescence of constitutive-QS Vibrio harveyi BB721. shares compounds with AI-2 QS modul. 9 h. inhibition, % at 7.5 µM. 750 compounds, 95% hits. AID 2727;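 active = inhibition above about 80% in every replicate, not just on average, limit read from the data; inconclusive = at least half of replicates past the limit, but not all; inactive = fewer than half of replicates past the limit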
BB721 growth = retest: blocks Vibrio harveyi BB721 growth; shares compounds with AI-2 QS modul; OD600 absorbance, 9 h; growth inhibition, % at 7.5 µM; 750 compounds, 3% hits; AID 2728;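 active = every replicate shows growth inhibition above 50%; inconclusive = at least half but not all replicates above 50% inhibition; inactive = under half of replicates above 50% inhibition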
JMH597 AI-2 mod = Vibrio harveyi AI-2 signaling luminescence modulation – JMH597 strain, confirmation. shares compounds with AI-2 QS modul. Vibrio harveyi JMH597 AI-2 quorum sensing luminescence, 9 h; luxN and CqsS knockout, AI-2 only. inhibition, % at 7.5 µM. 750 compounds, 97% hits;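 active = every replicate shows more than 75% inhibition of signal versus neutral control wells; inconclusive = half to three quarters of replicates exceed 75% inhibition; inactive = fewer than half of replicates exceed 75% inhibition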
* hit, by the source's call.

Screening CCn1c(CSc2nc(C)cc(C)n2)nnc1SCC(=O)N1CCCc2ccccc21 returned AI-2 QS modul 30, Efflux pump mplx 0, SUMO Mot1 rescue 1, ATG4B inhibitor 9 and V-ATPase pHluor -6.
For COc1ccc(CC(=O)O/N=C(\N)c2ccccn2)cc1 the results were AI-2 QS modul inconclusive, Efflux pump mplx 0, SUMO Mot1 rescue 0, ATG4B inhibitor -9, V-ATPase pHluor -3, JMH597 growth rt 8, BB721 const-QS lum 84*, BB721 growth 3 and JMH597 AI-2 mod 88*.
Screening CC1(c2ccc(OC(F)F)cc2)NC(=O)N(CC(=O)Nc2cccc(F)c2)C1=O (stereo not given) returned AI-2 QS modul -93*, Efflux pump mplx 0, SUMO Mot1 rescue -8, ATG4B inhibitor -1, V-ATPase pHluor -6, JMH597 growth rt 19, BB721 const-QS lum 95*, BB721 growth 24 and JMH597 AI-2 mod 97*.
For N#Cc1nc(-c2cccs2)oc1NCc1ccc(Cl)cc1 the results were AI-2 QS modul -87*, Efflux pump mplx 0, SUMO Mot1 rescue 10, ATG4B inhibitor 8, V-ATPase pHluor -1, JMH597 growth rt 93*, BB721 const-QS lum 92*, BB721 growth 102* and JMH597 AI-2 mod 96*.
For COc1ccccc1CCC(=O)Nc1ncc(C)s1 the results were AI-2 QS modul -4, Efflux pump mplx 0, SUMO Mot1 rescue -18, ATG4B inhibitor -6 and V-ATPase pHluor 1.
For CC(NS(=O)(=O)c1ccc2c(c1)oc(=O)n2C)c1ccccc1 (stereo not given) the results were AI-2 QS modul 26, Efflux pump mplx -3, SUMO Mot1 rescue 9, ATG4B inhibitor -7 and V-ATPase pHluor 0.
For COC(=O)c1c(C)[nH]c(C(=O)OCc2csc(CC(=O)Nc3ccccc3C)n2)c1C the results were Efflux pump mplx 0, SUMO Mot1 rescue 7, ATG4B inhibitor -7 and V-ATPase pHluor -2.
For CC(C)c1ccc(NC2CCCN(C(=O)CCN3CCCC3=O)C2)cc1 (stereo not given) the results were AI-2 QS modul 24, Efflux pump mplx 0, SUMO Mot1 rescue -7, ATG4B inhibitor 6 and V-ATPase pHluor 2.
Nc1nc(NCc2ccccc2)nc(-c2ccccc2)n1 was read as AI-2 QS modul -82*, Efflux pump mplx 0, SUMO Mot1 rescue -14, ATG4B inhibitor 19, V-ATPase pHluor 4, JMH597 growth rt -25, BB721 const-QS lum 87*, BB721 growth -37 and JMH597 AI-2 mod 92*.
`CCN(Cc1nc2cc(Cl)ccc2c(=O)[nH]1)C(=O)c1cc(C2CC2)nn1-c1ccccc1` gave ATG4B inhibitor 11 and V-ATPase pHluor 1.
For O=C(/C=C/c1ccccc1Cl)NCc1ccccc1 the results were AI-2 QS modul -94*, Efflux pump mplx 0, SUMO Mot1 rescue 3, ATG4B inhibitor 25, V-ATPase pHluor -2, JMH597 growth rt 4, BB721 const-QS lum 98*, BB721 growth 17 and JMH597 AI-2 mod 99*.
C=CCn1c(CCNC(=O)c2ccc(Cl)c(Cl)c2)nnc1SCCOc1ccc(OC)cc1 was read as AI-2 QS modul -84*, Efflux pump mplx 0, SUMO Mot1 rescue 147, ATG4B inhibitor -3, V-ATPase pHluor 1, JMH597 growth rt 61, BB721 const-QS lum 90*, BB721 growth 37 and JMH597 AI-2 mod 94*.
CCc1ccc(C(=O)NNC(=O)CN2C(=O)NC(CC)(c3ccccc3)C2=O)cc1 (stereo not given) was read as AI-2 QS modul -83*, Efflux pump mplx 0, SUMO Mot1 rescue -9, ATG4B inhibitor -1, V-ATPase pHluor -1, JMH597 growth rt 5, BB721 const-QS lum 88*, BB721 growth 8 and JMH597 AI-2 mod 94*.
CCOc1cc(/C=N/NC(=S)Nc2ccccc2C(F)(F)F)ccc1OCC(=O)N1CCOCC1 was read as AI-2 QS modul 7, Efflux pump mplx 0, SUMO Mot1 rescue 1, ATG4B inhibitor -11 and V-ATPase pHluor 2.
Screening CC(NC(=O)COc1cccc(Br)c1)C(=O)O (stereo not given) returned AI-2 QS modul 12, Efflux pump mplx 0, SUMO Mot1 rescue 997*, ATG4B inhibitor 5 and V-ATPase pHluor 1.
For CSCCC(NS(=O)(=O)c1ccc(C)cc1)C(=O)N1CC=C(c2ccccc2)CC1 (stereo not given) the results were AI-2 QS modul 24, Efflux pump mplx 0, SUMO Mot1 rescue 8, ATG4B inhibitor -17 and V-ATPase pHluor 5.
`CC(Oc1ccccc1)C(=O)Nc1nnc(C2CCCCC2)s1` (stereo not given) gave AI-2 QS modul 2, Efflux pump mplx 0, SUMO Mot1 rescue 1, ATG4B inhibitor 2 and V-ATPase pHluor -1.
Screening O=C(/C=C/c1ccccc1[N+](=O)[O-])Oc1ccccc1 returned AI-2 QS modul -81*, Efflux pump mplx 0, SUMO Mot1 rescue -4, JMH597 growth rt -9, BB721 const-QS lum 79*, BB721 growth 14 and JMH597 AI-2 mod 88*.
`O=C(Nc1ccc(Cl)cc1)Nn1cnc2ccccc2c1=O` gave AI-2 QS modul -98*, Efflux pump mplx 0, SUMO Mot1 rescue 13, ATG4B inhibitor -5, V-ATPase pHluor 3, JMH597 growth rt 2, BB721 const-QS lum 100*, BB721 growth -13 and JMH597 AI-2 mod 100*.
`CN(C)S(=O)(=O)c1ccc(C(=O)Oc2ccccc2)cc1` gave AI-2 QS modul -80*, Efflux pump mplx 0, SUMO Mot1 rescue -1, ATG4B inhibitor 6, V-ATPase pHluor 3, JMH597 growth rt 11, BB721 const-QS lum 91*, BB721 growth 39 and JMH597 AI-2 mod 93*.
`COc1ccc(CNC(=O)Nc2cccc(C)c2)cc1` gave AI-2 QS modul -92*, Efflux pump mplx 0, SUMO Mot1 rescue -17, ATG4B inhibitor 5, V-ATPase pHluor 2, JMH597 growth rt 11, BB721 const-QS lum 97*, BB721 growth 28 and JMH597 AI-2 mod 98*.
Screening CCCn1cc(CN2CCC(n3nccc3NC(=O)c3ccccc3)CC2)c(C)n1 returned AI-2 QS modul 3, Efflux pump mplx 0, SUMO Mot1 rescue -5, ATG4B inhibitor 8 and V-ATPase pHluor 2.
For COc1ccc(Cc2nnc(SCC(=O)Nc3ccccc3)[nH]c2=O)cc1 the results were AI-2 QS modul 25, Efflux pump mplx 0, SUMO Mot1 rescue -3, ATG4B inhibitor 1 and V-ATPase pHluor -1.
